Laboratory results taken from the supplement of paper PMC6555819.

Tests used:
Test in all cases: PBM binding z-score (relative to random genomic background probes); higher = stronger binding; sequences stand for … in GC…GCGATTGACAGCGTAGAATGAAGG
[1] = system: FXR:RXRa (NR concentration 270 nM, RXRa partner concentration 90 nM)
Summary of the method: (§1)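 Regression normalization was applied to scanned fluorescence from custom Agilent 4×180K protein-binding microarrays. Before scanning, arrays were incubated 1 h with ligand-free nuclear receptor dimers, and binding was detected with antibodies against each partner (one per run). Binding z-scores use the random background probes as reference.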

[2] = system: LXRa:RXRa (NR concentration 270 nM, RXRa partner concentration 90 nM)
Summary of the method: as §1

[3] = system: LXRa homodimer (NR concentration 270 nM)
Summary of the method: as §1

[4] = system: LXRb:RXRa (NR concentration 270 nM, RXRa partner concentration 90 nM)
Summary of the method: as §1

[5] = system: LXRb homodimer (NR concentration 270 nM)
Summary of the method: as §1

[6] = system: PPARa:RXRa (NR concentration 270 nM, RXRa partner concentration 90 nM)
Summary of the method: as §1

[7] = system: PPARg:RXRa (NR concentration 180 nM, RXRa partner concentration 90 nM)
Summary of the method: as §1

[8] = system: PPARg:RXRa 270nM:90nM, anti-RXR (NR concentration 270 nM, RXRa partner concentration 90 nM)
Summary of the method: as §1

[9] = system: PPARg:RXRa 30nM:10nM, anti-RXR (NR concentration 30 nM, RXRa partner concentration 10 nM)
Summary of the method: as §1

[10] = system: PPARg:RXRa 90nM:30nM, anti-RXR (NR concentration 90 nM, RXRa partner concentration 30 nM)
Summary of the method: as §1

[11] = system: PPARg:RXRa DBDmut IVT, anti-RXR (DBD mutation: RXRa K156A/R161A, NR concentration 270 nM, RXRa partner concentration 90 nM)
Summary of the method: as §1

[12] = system: PPARg:RXRa IVT, anti-PPARg (NR concentration 270 nM, RXRa partner concentration 90 nM)
Summary of the method: as §1

[13] = system: PPARg DBDmut:RXRa IVT, anti-PPARg (DBD mutation: PPARg1 K132A/R137A, NR concentration 270 nM, RXRa partner concentration 90 nM)
Summary of the method: as §1

[14] = system: PPARg DBDmut IVT, anti-PPARg (DBD mutation: PPARg1 K132A/R137A, NR concentration 270 nM)
Summary of the method: as §1

[15] = system: PPARg homodimer (NR concentration 180 nM)
Summary of the method: as §1

[16] = system: PXR:RXRa (NR concentration 270 nM, RXRa partner concentration 90 nM)
Summary of the method: as §1

[17] = system: PXR homodimer (NR concentration 270 nM)
Summary of the method: as §1

[18] = system: RARa:RXR (NR concentration 270 nM, RXRa partner concentration 90 nM)
Summary of the method: as §1

[19] = system: RARa homodimer (NR concentration 270 nM)
Summary of the method: as §1

[20] = system: RARb:RXRa (NR concentration 270 nM, RXRa partner concentration 90 nM)
Summary of the method: as §1

Row | Sequence | PBM binding z-score [1] | PBM binding z-score [2] | PBM binding z-score [3] | PBM binding z-score [4] | PBM binding z-score [5] | PBM binding z-score [6] | PBM binding z-score [7] | PBM binding z-score [8] | PBM binding z-score [9] | PBM binding z-score [10] | PBM binding z-score [11] | PBM binding z-score [12] | PBM binding z-score [13] | PBM binding z-score [14] | PBM binding z-score [15] | PBM binding z-score [16] | PBM binding z-score [17] | PBM binding z-score [18] | PBM binding z-score [19] | PBM binding z-score [20]
1 | CGTCCAAGGTCAGAGAGGTCAGTCAATGCCGAGT | 6.08 | 5.49 | 3.45 | 4.65 | 0.441 | 4.81 | 3.37 | 4.63 | 1.03 | 2.63 | 2.82 | 3.35 | -0.282 | -0.369 | 4.06 | 6.13 | 12.6 | 5.82 | 1.78 | 5.12
2 | CCAGACAGGTGAGTAGGTAACTCAGCCTCGATTA | 0.327 | 0.14 | 0.0547 | -0.023 | -0.401 | 0.695 | 0.545 | 0.565 | -0.111 | 0.0174 | 2.01 | 1.66 | -0.259 | -0.369 | 1.08 | -0.277 | -0.0681 | 0.388 | 0.546 | 0.279
3 | ATCTCTAGGTCAGACTCAGTTCAGTGAAGAACGC | 2.16 | 3.65 | 3.15 | 2.13 | 2 | 2.7 | 3.02 | 2.96 | 0.87 | 2.1 | 5.06 | 5.22 | 1.01 | 1.61 | 2.14 | 4.07 | 1.69 | 2.07 | 1.03 | 3.51
4 | CGAAATAGGTCATTGACAGGACAGTGAATAGTAA | 6.1 | 5.06 | 1.3 | 3.58 | 0.828 | 5.64 | 6.83 | 6.73 | 4.21 | 6.12 | 7.51 | 7.87 | 3.54 | 2.18 | 3.02 | 3.03 | 0.444 | 4.06 | 1.24 | 4.3
5 | TCTTGTAGATCAAGCAGGTAAAGAAAGCCTGAGT | 0.242 | 0.228 | -0.344 | 0.219 | -0.624 | 0.499 | -0.39 | 0.967 | 2.41 | 1.62 | 1.45 | 0.35 | 0.0649 | 0.0829 | 0.161 | 0.0667 | 0.176 | 0.203 | -0.0123 | -0.301
6 | CGTCCAAGGTCAAAGTTCAGTGAAGAGATGACGG | 7.9 | 6.35 | 3.82 | 5.48 | 2.19 | 6.47 | 9.06 | 8.05 | 6.19 | 8.24 | 3.41 | 5.08 | 0.409 | 1.29 | 3.79 | 6.59 | 3.31 | 8.01 | 1.47 | 5.44
7 | ATCTCTAGGCAAAAGTTCAGTGAATCCCGAGGAT | 0.235 | 0.757 | 0.751 | 0.584 | 0.319 | 2.96 | 5.41 | 6.14 | 5.06 | 6.01 | 0.185 | 1.61 | 0.694 | 0.529 | 1.05 | 1.5 | 1.04 | 0.864 | -0.11 | 2.33
8 | TCTCGGAGGACACGAAAGGTCAGAGCGCGACATC | 3.05 | 4.07 | 2.95 | 3.16 | -0.239 | 3.64 | 1.36 | 2.96 | 2.26 | 2.66 | 1.45 | 1.17 | -0.212 | -0.0951 | 3.06 | 4.27 | 0.685 | 4.73 | 1.1 | 4.27
